# This is a sample that favours compounds with a hit; in the whole collection about 4% have one here.
# PAX8 reporter: PAX8 transcriptional activity inhibition | RMG-I TPO-luciferase reporter, SteadyGlo, 24 h | inhibition, % at 12.6 µM | actives 1.2% (n = 360,000) | AID 652154;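 active means mean replicate inhibition at least 60% with every replicate also reaching 60%; inconclusive means only one of the two criteria is met; inactive means mean below 60% and not all replicates reaching 60%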;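 further: luciferase light reporting Pax8 driven TPO promoter activity; plate controls were median of neutral control wells for no effect and mitoxantrone controls for full effect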
# EWS-Fli inh: blocks EWS/Fli oncoprotein-driven transcription. actives 0.67% (n = 350,000). AID 651661. inhibition, % at 12.6 µM. A673 NR0B1-luciferase reporter, viability-normalised;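 active means mean inhibition of at least 50% after viability correction, with every replicate also passing that limit; inconclusive means mean reaches 50% but only one of two replicates passes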;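 further: firefly luciferase signal divided by Alamar Blue viability fluorescence both relative to DMSO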
# MITF TRPM1 HTS: increases MITF-driven TRPM1 promoter luciferase signal | AID 588334 | SK-MEL-5 TRPM1-promoter luciferase, 24 h; % of positive control, neutral wells = 0 | actives 0.75% (n = 300,000) | activation, % at 12.5 µM;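 active means mean activation of at least 80% with every replicate also reaching 80%; inconclusive means mean reaches 80% but some replicate falls short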;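 further: 0% = neutral control wells and 100% = parthenolide positive control wells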
# esBAF inh: SWI/SNF esBAF complex inhibition; mouse ES cells, Bmi1-luciferase knock-in reporter, 24 h; 100% = twice the neutral-well signal; reporter increase, % at 12.5 µM; actives 2% (n = 350,000); AID 602393; in the data active means activation above about 40%; inconclusive means no clear call, values can overlap the other calls;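 further: 0% = median of the plate's neutral control wells and 100% = double that signal; a rise in the Bmi1 reporter signal indicates esBAF inhibition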
# MITF TRPM1 inh: reduces MITF-dependent TRPM1 promoter luciferase signal; SK-MEL-5 TRPM1 promoter luciferase, 24 h; inhibition, % at 12.5 µM; actives 0.83% (n = 330,000); AID 488899;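 active means mean inhibition across replicates of 60% or more, whatever share of single replicates reaches that level; inconclusive means some that reach 60%, reason not given; inactive means mean inhibition across replicates below 60%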
# Wnt bcat act: Wnt/beta-catenin pathway activation | Wnt/beta-catenin reporter cell assay, activator, plate reader | activation, % at 9.35 µM | actives 1.2% (n = 300,000); in the data active means activation above about 30%, passing the limit was not always enough; inconclusive means no clear call, values can overlap the other calls;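 further: 0% = neutral control wells and 100% = positive control wells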
# Numbers without * were called inactive; ? = inconclusive; nt = not tested or not shown.
SMILES,PAX8 reporter,EWS-Fli inh,MITF TRPM1 HTS,esBAF inh,MITF TRPM1 inh,Wnt bcat act
COc1ccc(-c2cc(C(=O)Nc3cccc(S(=O)(=O)NCc4ccco4)c3)c3ccccc3n2)cc1OC,69.6*,2.0,-10.6,nt,17.7,-2.2
C[C@@H]1CN([C@@H](C)CO)C(=O)CCCn2cc(nn2)CO[C@@H]1CN(C)S(=O)(=O)c1ccc(F)cc1,nt,2.1,nt,0.6,nt,nt
O=C(c1cc(COc2c(F)cccc2F)on1)N1CCC(c2ccccc2F)C1 (stereo not drawn),-74.6,-78.8,49.6,23.0,-49.1,?
COc1cccc(NC(=O)N(C)C[C@H]2Oc3cc(C#Cc4ccncc4)ccc3S(=O)(=O)N([C@H](C)CO)C[C@@H]2C)c1,nt,19.1,nt,8.7,nt,nt
CC(=O)Nc1ccc(NC(=O)C(C)OC(=O)c2ccccc2NS(=O)(=O)c2cccs2)cc1 (stereo not drawn),2.3,-34.9,1.4,nt,-3.7,-2.9
CCS(=O)(=O)N1CCC(c2nc(-c3ccc(C)cc3)no2)CC1,nt,nt,49.3,?,-43.1,nt
COc1cc2ccccc2cc1C(=O)Nc1ccccc1Cl,-90.4,-105.8,36.5,?,-43.2,45.1*
Cc1ccc(C)c(OCc2cc(C(=O)NC3CCOC(C)(C)C3)no2)c1 (stereo not drawn),-101.7,-66.8,17.1,50.9*,-16.1,12.1
O=C(Nc1ccccc1)N1CCCCN2[C@@H](CO)[C@H](c3ccc(C#Cc4ccccc4)cc3)[C@@H]2C1,72.1*,34.2,nt,nt,nt,nt
COCC#Cc1ccc2c(c1)O[C@@H](CN(C)Cc1ccccc1)[C@@H](C)CN([C@@H](C)CO)S2(=O)=O,nt,-6.9,nt,-2.2,nt,nt
CN(C)c1cccc(C(=O)Nc2cccc(S(=O)(=O)NC3=NCCC3)c2)c1,-78.5,nt,6.3,54.8*,-3.3,9.4
CCC(=O)Nc1ccc(NC(=O)c2cc3ccccc3o2)c(OC)c1,-39.3,-133.4,nt,42.7*,-45.4,-1.8
O=c1oc2ccccc2c(O)c1CN1CCCCC1,nt,nt,nt,-5.6,7.8,nt
O=C(NCc1cccs1)c1ccncc1,5.8,nt,nt,-1.4,2.9,0.3
CSc1cccc(CNC(=O)C2CCC(=O)N(CCc3ccccc3)C2)c1 (stereo not drawn),-63.9,-36.1,nt,19.8,nt,45.8*
CC1CN(c2ccccc2)CCN1C(=O)c1cc(COc2c(F)cccc2F)on1 (stereo not drawn),-1.5,17.8,10.3,2.1,-9.4,-0.7
CCC(=O)N1CC2(C1)[C@H](c1ccc(-c3ccc(C)cc3)cc1)[C@@H](CO)N2S(=O)(=O)CC,7.4,6.5,nt,nt,nt,nt
Fc1ccc(-c2nc3nc4ccccc4nc3n2Cc2ccco2)cc1,-49.0,nt,36.7,64.0*,-29.2,?
CC(=O)N/C(=C\c1ccccc1)C(=O)NC(C)C(=O)O (stereo not drawn),2.4,-11.6,-2.1,nt,4.8,-1.4
Cc1ccc(SCC(=O)NC(C)(C)C)cc1,nt,nt,nt,55.8*,-42.4,33.2*
CCCC1=Nc2cc(C(=O)NCCCOC(C)C)ccc2Sc2ccccc21,14.2,nt,-33.7,nt,35.8,-21.2
O=C1c2cccc3c(O)ccc(c23)C(=O)N1c1ccc(Cl)cc1,101.7*,25.6,-50.1,-2.1,54.9,0.0
CC(=O)N1N=C(c2ccc(NS(=O)(=O)c3ccccc3)cc2)CC1c1ccco1 (stereo not drawn),27.0,54.5*,-8.3,-1.5,9.3,-7.0
COc1ccc(-c2coc3cc(O[C@@H]4O[C@H](CO)[C@@H](O)[C@H](O)[C@H]4O)ccc3c2=O)cc1,-161.5,-44.1,56.8,63.7*,-55.8,?
CC(C)C1C(=O)N(Cc2cn(CCC3OCCCO3)nn2)CCS(=O)(=O)N1Cc1ccc(-c2ccc(Cl)nc2)cc1 (stereo not drawn),73.8*,-26.8,nt,?,nt,-0.9
SMILES,PAX8 reporter,EWS-Fli inh,MITF TRPM1 HTS,esBAF inh,MITF TRPM1 inh,Wnt bcat act
Cc1cc(N)n2ncc(-c3cccc(Br)c3)c2n1,nt,nt,66.0,66.0*,-63.3,nt
CCC(=O)N[C@H]1CC[C@@H](CCn2cc(CN(C)C)nn2)O[C@H]1CO,-5.8,-0.1,nt,-3.3,nt,nt
COc1ccc(C(=O)Cc2ccc(OC)c(OC)c2)cc1,nt,nt,44.3,41.8*,-40.5,20.6
Cc1cc2cc(CCNC(=O)c3cccs3)c(=O)[nH]c2cc1C,-89.3,-82.6,nt,81.7*,nt,?
CCC(=O)Nc1ccc2c(c1)C(=O)N(C)C[C@@H](OC)[C@@H](C)CN(Cc1ccccc1)[C@@H](C)CO2,nt,0.9,nt,-0.5,nt,nt
CN(C)CC(=O)N1CC2(C1)[C@@H](c1ccccc1)[C@@H](CO)N2S(=O)(=O)c1ccccc1,-5.3,4.3,nt,nt,nt,nt
Oc1cc(NCc2ccc(F)cc2)cc2cccnc12,73.2*,-4.6,-55.6,-12.5,56.2,2.1
CCNC(=O)[C@@H]1[C@@H](CO)[C@@H]2Cn3c(ccc(-c4ccccc4F)c3=O)[C@H]1N2S(C)(=O)=O,nt,-6.7,nt,nt,nt,nt
O=[N+]([O-])c1cc(/C=N/N2CCCCC2)ccc1Cl,-114.3,-53.8,99.2*,nt,-94.2,10.0
O=C(CSc1nc2ccc(NC(=O)CSc3nnnn3-c3ccccc3)cc2s1)Nc1ccccc1,-4.5,nt,-7.9,nt,8.5,-9.6
Cc1ccc(-c2nnc(-c3ccccc3)o2)cc1Br,-237.3,nt,34.1,nt,-35.1,34.9*
Cc1cccc(Cn2cc(SCC(=O)Nc3nccs3)c3ccccc32)c1,-7.6,-70.9,68.3,65.3*,-65.5,40.8*
N#C/C(=C\c1ccc(N2CCCCC2)o1)C(N)=O,-26.0,-13.0,-4.6,nt,4.8,1.9
C[C@@H]1CCCCO[C@@H](CN(C)Cc2ccc(C(F)(F)F)cc2)[C@@H](C)CN([C@H](C)CO)C(=O)c2cc(NS(=O)(=O)c3ccc(Cl)cc3)ccc2O1,-15.9,-10.6,nt,-3.4,nt,nt
O=C(C[C@@H]1CC[C@@H]2[C@H](COC[C@H](O)CN2C(=O)c2ccc3c(c2)OCO3)O1)NCCN1CCCCC1,-7.7,-4.5,nt,-3.2,nt,nt
N#C/C(=C\c1ccc(F)c(F)c1)C(=O)NC1CCCCC1,1.5,3.2,-4.6,nt,3.4,nt
COc1ccc(C)cc1Nc1c2c(nc3ccccc13)CCC2,47.2,53.4*,-2.9,nt,6.1,-4.6
O=C(NCCC1CCCCN1S(=O)(=O)c1cccs1)C(=O)Nc1ccccc1 (stereo not drawn),-27.8,-9.6,11.4,26.9,-12.3,0.4
CC(C)c1ccc(N(C(=O)c2ccco2)C(C(=O)NC2CCCC2)c2ccncc2)cc1 (stereo not drawn),-56.1,-31.5,46.8,46.8*,-41.7,5.3
C[C@@H]1CN([C@H](C)CO)C(=O)c2cc(-c3ccccc3F)cnc2O[C@@H]1CN(C)C(=O)NC1CCCC1,-4.9,-7.4,nt,1.5,nt,nt
Cc1ccc(-c2nn(-c3ccccc3)cc2CO)o1,nt,nt,39.5,46.2*,-39.9,nt
CC(=O)N1[C@@H]2c3ccc(-c4cccc(F)c4)c(=O)n3C[C@@H]2[C@@H](CO)[C@@H]1C(=O)NCCCN(C)C,-16.1,-3.5,nt,-1.6,nt,nt
COCCN(CCOC)c1ncnc2c1cnn2-c1ccccc1,-59.8,-38.5,24.7,37.6,-18.7,6.8
O=C(Nc1ccc2c(c1)OCO2)N[C@H]1CC[C@H](CCNC(=O)C2CC2)O[C@@H]1CO,-16.0,-11.7,nt,-0.5,nt,nt
COc1cccc(-c2cc(C(=O)NCC3CCCO3)on2)c1 (stereo not drawn),-123.9,nt,41.3,55.6*,-38.2,10.6
COc1cc(NC(=O)c2cc3ccccc3cc2O)c(OC)cc1Cl,72.0*,-10.2,-33.8,-17.7,28.7,-14.3
CC(C)c1ccc(NC(=O)c2n[nH]c(=O)c3ccccc23)cc1,-75.1,-89.6,38.7,60.1*,-35.9,8.6
Cc1nn(-c2ccccc2)c(N)c1Sc1cccc([N+](=O)[O-])c1,20.6,nt,7.2,5.3,-4.6,1.6
